Compound activity deposited in PubChem BioAssay by National Center for Advancing Translational Sciences (NCATS).
The list is not random: actives were taken first. Their share in the collection is about 1.3%.
PINK1 modulator = A Quantitative High throughput Screen to Identify Chemical Modulators of PINK1 Expression | PINK1 immunofluorescence, high-content cytometry, 24 h | Potency, µM (top dose mostly 76.6 µM), for inactives: top-dose activation (PINK1 increase), most hits filed as activators | actives 0.2% (n = 410,000); active = well fitted activation curve with a large enough effect; inconclusive = small, poorly fitted or top-dose-only effect; cell line not stated here; also: potency is read from the fitted curve at half-maximal effect; % of control where 0% means no effect; nearly all actives have a fitted effect of over 65% in size
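Cells are seeded, rested 12 hours, then given compound at five concentrations or DMSO for 24 hours. After fixation, blocking and antibody staining, PINK1 amount and mitochondrial localization are scored; CCCP serves as control.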
Giardia kill = Small Molecules that selectively kill Giardia lamblia: qHTS; Giardia lamblia trophozoite viability; activity change, % at 7.66 µM, hits read low; actives 0.15% (n = 340,000); in the data active = activity change below about -80%; inconclusive = between about -30% and that limit;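 also: parasites exposed to compound for two days anaerobically before the ATP read; % is scaled to controls: 0 for no effect and ±100 for the full control effect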
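Killing of trophozoites was scored by loss of ATP luminescence after a 48 hrs anaerobic exposure to compounds at 37 deg C, using 100 cells per well.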
miR-21 reporter = qHTS Assay for Modulators of miRNAs and/orActivators of miR-21; HeLa miR-21 FLuc reporter, luciferase, 48 h; Potency, µM (doses to about 38.3 µM), without a hit: at the highest dose activity change, positive = activation, actives largely listed as activators; 340,000 tested, under 10 active;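 also: % of control where 0% means no effect; miR-21 action dims this reporter so a rising signal means less miR-21 action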
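HeLa cells endogenously expressing miR-21, stably carrying CMV-driven firefly luciferase with a downstream miR-21 binding site, 2000 cells/well. Titrations up to approximately 40 uM, 48 hours; luciferase luminescence read.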
ALOX12 inh = Primary qHTS assay for inhibitors of human arachidonate 12S-lipoxygenase (ALOX12): Round 2; Polyunsaturated fatty acid lipoxygenase ALOX12 (Homo sapiens), P18054; purified 12hLO, xylenol orange hydroperoxide absorbance; Potency, µM (titrated, usually from 108 µM), for inactives: at the highest dose activity change, negative = inhibition, most hits filed as inhibitors; actives 1.1% (n = 580,000); also: potency is read from the fitted curve at half-maximal effect; % is scaled to controls: 0 for no effect and ±100 for the full control effect
Target sequence (P18054 whole entry, looked up): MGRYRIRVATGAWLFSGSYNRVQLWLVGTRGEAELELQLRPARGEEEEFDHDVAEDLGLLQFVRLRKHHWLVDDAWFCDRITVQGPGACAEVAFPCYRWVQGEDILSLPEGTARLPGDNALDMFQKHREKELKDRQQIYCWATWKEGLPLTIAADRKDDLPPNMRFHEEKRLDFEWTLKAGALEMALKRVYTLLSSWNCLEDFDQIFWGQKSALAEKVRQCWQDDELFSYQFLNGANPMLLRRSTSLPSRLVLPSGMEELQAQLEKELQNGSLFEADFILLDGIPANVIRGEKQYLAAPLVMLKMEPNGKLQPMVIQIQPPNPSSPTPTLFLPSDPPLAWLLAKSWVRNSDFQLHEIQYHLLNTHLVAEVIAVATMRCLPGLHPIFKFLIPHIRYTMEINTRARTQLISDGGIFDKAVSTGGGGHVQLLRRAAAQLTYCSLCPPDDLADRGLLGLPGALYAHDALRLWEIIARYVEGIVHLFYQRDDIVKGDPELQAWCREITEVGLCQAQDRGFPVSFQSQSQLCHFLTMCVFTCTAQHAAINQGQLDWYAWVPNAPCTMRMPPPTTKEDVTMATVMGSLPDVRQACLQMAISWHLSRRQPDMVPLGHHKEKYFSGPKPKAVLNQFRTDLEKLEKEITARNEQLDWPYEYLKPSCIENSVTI
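Purified human 12hLO at 150 nM in 25 mM Hepes, 0.01% Triton X-100, pH 7.0, preincubated 15 min at room temperature with compound. Reaction started with 40 uM arachidonic acid, 30 min at room temperature. Hydroperoxide measured by Fe-xylenol orange, 573/405 nm absorbance ratio.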
ERG-DNA inh = qHTS for Small Molecule Inhibitors of the ERG Ets/DNA interaction. Transcriptional regulator ERG (Homo sapiens), P11308. fluorescence polarization, His-ERG Ets domain / labelled DNA. Potency, µM (doses to about 76.9 µM), for inactives: at the top dose FP activity, negative = inhibition, most hits filed as inhibitors. actives 0.028% (n = 370,000). AID 624246, 2012; active = well fitted inhibition curve with a large enough effect in the polarisation, with a control signal flat; inconclusive = small, poorly fitted or top-dose-only effect, or effect the other way, or a change in a side signal; inactive = no such curve, though single readings can be large or run the other way; the % refers to the polarisation;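 also: polarization taken with two DNA probes labelled with fluorescein and Texas red; potency is read from the fitted curve at half-maximal effect; % of control where 0% means no effect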
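His-tagged ERG Ets domain (1 uM in the protein solution; 300mM KCl, 50mM Tris-HCl, 1mM EDTA, 1mM DTT, pH 7.5) received compound, then a probe mix of 5 nM fluorescein-DNA and 100nM Texas-615-DNA. Fluorescence polarization was read for both dyes.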
PTHR1 agonist = qHTS for PTHR1 Agonists: Primary Screen; Parathyroid hormone/parathyroid hormone-related peptide receptor (Homo sapiens), Q03431; HEK293 GP2 PTHR1 cells, GloSensor cAMP luminescence, 1 h; Potency, µM (doses to about 115 µM), without a hit: top-dose activation, actives largely listed as activators; actives 0.075% (n = 410,000); also: potency is read from the fitted curve at half-maximal effect; nearly all actives have a fitted effect of over 55% in size
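HEK-293-derived GP2 cells expressing PTHR1 and a GloSensor cAMP reporter, 3,000/well, plated overnight, given luciferin plus IBMX (each 0.5 mM as added) for 1 h at 37 °C, then compound for 1 h at 37 °C. Luminescence was read after 15 min at room temperature.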
* marks the source's active call; other numbers are inactive results; [ ] = dose if it differs, or a comment. Unless noted, calls follow the shape of the dose curve; as a rule, active = well fitted curve in the direction sought with a large enough effect; inconclusive = small, poorly fitted or top-dose-only effect, or another doubt; inactive = no such curve, though single readings can be large; an effect the other way counts as inactive or inconclusive.

How did Cc1ccc(-c2cc(C(=O)Nc3ccccn3)c3ccccc3n2)o1 do in these assays?
PINK1 modulator: 5%; Giardia kill: 1; miR-21 reporter: 6%; ALOX12 inh: 6.3µM*; ERG-DNA inh: 4%; PTHR1 agonist: -24%

How did C/C(=N\NC(=S)NCc1ccccc1)c1ccccc1F do in these assays?
PINK1 modulator: 4%; Giardia kill: 8; miR-21 reporter: -38%; ALOX12 inh: 35µM*; ERG-DNA inh: 6%; PTHR1 agonist: -9%

Results for O=C(NCCc1noc(-c2ccncc2)n1)c1ccccc1 ?
ALOX12 inh: 8.9µM*

What do the screens show for `Cc1ccc(/C(C#N)=C\c2cccn2C)cc1`?
ALOX12 inh: 45µM*

How did Cc1cc2c(cc1S(=O)(=O)CCC(=O)Nc1cccc(C(F)(F)F)c1)OCC(=O)N2 do in these assays?
PINK1 modulator: 0%; Giardia kill: 25; miR-21 reporter: 1%; ALOX12 inh: 0%; ERG-DNA inh: -11%; PTHR1 agonist: -11%

How did COc1ccc(CNC(=S)Nc2cc(C)ccc2C)cc1 do in these assays?
PINK1 modulator: 1%; Giardia kill: 4; miR-21 reporter: -6%; ALOX12 inh: inconclusive; ERG-DNA inh: 5%; PTHR1 agonist: -12%[57.5 µM]

What do the screens show for `CC1CCN(C(CNC(=O)c2ccccc2SC(F)F)c2cccs2)CC1` (stereo not given)?
ALOX12 inh: 32µM*

What do the screens show for `CCN(CC)CCNC(=O)CCN1C(=O)c2ccccc2C1c1c(C)[nH]c2ccccc12` (stereo not given)?
ALOX12 inh: -18%

How did Cc1ccc(C2=NOC(=O)/C2=C\c2ccc(C)o2)cc1 do in these assays?
PINK1 modulator: -1%; Giardia kill: -5; miR-21 reporter: -23%; ALOX12 inh: 16µM*; ERG-DNA inh: 17%; PTHR1 agonist: -26%

Results for O=C(CCc1ccccc1)NC1CCCc2ccccc21 (stereo not given) ?
PINK1 modulator: 1%; Giardia kill: -19; miR-21 reporter: 5%; ALOX12 inh: -16%; ERG-DNA inh: 12%; PTHR1 agonist: 7%

Results for CN(CCCCOc1ccc(F)cc1)Cc1ccccc1 ?
PINK1 modulator: 6%; Giardia kill: 13; miR-21 reporter: -1%; ALOX12 inh: 1.1µM*; ERG-DNA inh: -1%; PTHR1 agonist: inactive

What do the screens show for `COc1ccc(C2CC(=O)N3CN(C4CCCCC4)CSC3=C2C#N)cc1` (stereo not given)?
PINK1 modulator: 3%; miR-21 reporter: -6%; ALOX12 inh: inconclusive; ERG-DNA inh: 2%; PTHR1 agonist: inactive

What do the screens show for `Fc1ccc(Nc2ccnc(-c3ccoc3)n2)cc1`?
PINK1 modulator: 0%; ALOX12 inh: inconclusive

How did COc1cc(/C=N/NC(=O)c2ccc(F)cc2)ccc1OC(=O)c1ccco1 do in these assays?
PINK1 modulator: -1%; Giardia kill: -13; miR-21 reporter: -35%; ALOX12 inh: 19%; ERG-DNA inh: -4%; PTHR1 agonist: inactive

What do the screens show for `CCCCn1cnc2c(c1=O)c1nc3ccccc3nc1n2Cc1ccc2c(c1)OCO2`?
PINK1 modulator: 8%; Giardia kill: 21; miR-21 reporter: 0%; ALOX12 inh: 7.9µM*; ERG-DNA inh: -3%; PTHR1 agonist: -16%

Results for O=c1oc2ccccc2c(NC2CCCCC2)c1NS(=O)(=O)c1ccc(F)cc1 ?
PINK1 modulator: 1%; Giardia kill: 23; miR-21 reporter: 4%; ALOX12 inh: -4%; ERG-DNA inh: 2%; PTHR1 agonist: -16%

What do the screens show for `Cc1ccc(C(=O)NC(=S)NCc2ccccc2)cc1`?
PINK1 modulator: 0%; Giardia kill: -24; miR-21 reporter: -16%; ALOX12 inh: 10µM*; ERG-DNA inh: 3%; PTHR1 agonist: -13%

Results for O=C1Cc2cc(-c3csc(NC4CC4)n3)ccc2N1 ?
ALOX12 inh: 40µM*

What do the screens show for `Fc1ccccc1/C=C1\CCCC2=C1NC(=S)NC2c1ccccc1F` (stereo not given)?
PINK1 modulator: 4%; Giardia kill: 4; miR-21 reporter: 4%; ALOX12 inh: 32µM*; ERG-DNA inh: 7%; PTHR1 agonist: -4%

What do the screens show for `Cc1[nH]nc2c1-c1nc3ccccc3nc1C(C)(C)C2`?
PINK1 modulator: -4%; Giardia kill: 0; miR-21 reporter: 28%; ALOX12 inh: 0%; ERG-DNA inh: -3%; PTHR1 agonist: 28µM*

Results for COc1ccc(Cl)cc1C(=O)NNC(=S)NC(=O)c1cc(-c2ccc(Cl)cc2)nc2ccccc12 ?
PINK1 modulator: 0%; Giardia kill: 4; miR-21 reporter: -6%; ALOX12 inh: 50µM*; ERG-DNA inh: 0%; PTHR1 agonist: inactive

How did Cc1cccn2c(=O)c(/C=C(\C#N)c3nc4ccccc4[nH]3)c(Oc3ccc(C(C)(C)C)cc3)nc12 do in these assays?
PINK1 modulator: inconclusive; miR-21 reporter: -1%; ALOX12 inh: -5%; ERG-DNA inh: 1%; PTHR1 agonist: inactive

What do the screens show for `Cc1nc(C(F)(F)F)ccc1C(=O)N1CCC1(C)C(=O)NS(=O)(=O)c1cccc(F)c1` (stereo not given)?
PINK1 modulator: 3%; ALOX12 inh: 45µM*; PTHR1 agonist: -25%

How did NC(=NCCc1c[nH]c2ccccc12)NC(=O)c1ccc(Cl)cc1 do in these assays?
PINK1 modulator: 1%; Giardia kill: 8; miR-21 reporter: 7%; ALOX12 inh: 40µM*; ERG-DNA inh: 2%; PTHR1 agonist: -79%

How did CC(=O)C1=C(O)C(=O)N(c2nccs2)C1c1ccccc1 (stereo not given) do in these assays?
PINK1 modulator: 1%; Giardia kill: -19; miR-21 reporter: -6%; ALOX12 inh: 8.9µM*; ERG-DNA inh: inconclusive; PTHR1 agonist: inactive

What do the screens show for `Cc1ccc(C(OCC(C)(C)C[N+](C)(C)C)c2ccccc2)cc1` (stereo not given)?
PINK1 modulator: 1%; Giardia kill: 15; miR-21 reporter: 23%; ALOX12 inh: 45µM*; ERG-DNA inh: 5%; PTHR1 agonist: inactive

How did CCC1C2CN(C(C)=O)CC=C2C(C#N)=C(N)C1(C#N)C#N (stereo not given) do in these assays?
PINK1 modulator: -1%; Giardia kill: -2; miR-21 reporter: -1%; ALOX12 inh: -4%; ERG-DNA inh: -3%; PTHR1 agonist: inactive
